According to PubChem BioAssay AID868 (SRMLSC, 2007):
The whole screen tested about 190,000 compounds, of which about 3,500 (1.8%) were called active.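 The calls were made as follows: active = inhibition above a set limit, 3 SD over mean compound inhibition (cut at about 8.4% in these data); inactive = the rest.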 The full list was thinned out, with actives kept by preference.

Test: RAM signaling blockers in budding yeast – dse1pr::URA3 reporter, 5-FOA selection, primary screen (AID 868);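 also: 0% = DMSO-only wells with no growth and 100% = 10 µM 1-NA-PP1 full growth; inhibition rescues growth on 5-FOA so higher OD means more RAM inhibition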
Details: S. cerevisiae dse1pr::URA3 reporter, 5-FOA growth OD615, 2 d; at 50 µM; hits give high values; analog-sensitive cbk1-as2 kinase mutant strain

| Compound | inhibition |
| --- | --- |
| CCCCN(C)c1ccc([N+](=O)[O-])cc1 | -1.26% (inactive) |
| Cc1ccccc1Nc1nc(N)nc(CSc2ccccc2)n1 | -0.26% (inactive) |
| Cc1cc(C)cc(NS(=O)(=O)c2ccc(Oc3ncc(C(F)(F)F)cc3Cl)cc2)c1 | 10.7% (active) |
| O=C(Nc1ccccc1)N1CCN(C(=O)Nc2ccccc2)CC1 | 2.76% (inactive) |
| COc1ccc(C(=O)CSc2nc(C)cc(C)n2)cc1[N+](=O)[O-] | 4.17% (inactive) |
| NS(=O)(=O)c1ccc(NC(=O)COC(=O)CCc2c[nH]c3ccccc23)cc1 | 1.13% (inactive) |
| CCOC(=O)CN(C)Cc1c[nH]c2ccccc12 | 4.1% (inactive) |
| O=C(CCC(=O)OCc1cccc(C(=O)Oc2ccccc2)c1)Nc1cccc2ccccc12 | 15.2% (active) |
| C=CCN(c1ccc(C(=O)Nc2cc(C)cc(C)c2)cc1)S(C)(=O)=O | 1.58% (inactive) |
| C=CCn1c(SCC(=O)CC(=O)OCC)nc2cc(C(=O)N3CCC(C(N)=O)CC3)ccc2c1=O | 2.99% (inactive) |
| CSC1=N/C(=C\c2ccc3c(c2)OCO3)C(=O)S1 | 5.69% (inactive) |
| COc1ccccc1CNC(=O)CCn1c(=O)sc2ccccc21 | 8.77% (active) |
| CCOCCCNCc1cc(Br)ccc1OCC | 1.92% (inactive) |
| CC(=O)Nc1ccn(Cc2c(F)cccc2Cl)n1 | 0.11% (inactive) |
| O=C(COC(=O)c1n[nH]c2ccccc12)NCc1ccccc1 | 8.45% (active) |
| S=C(NCc1ccc(Cl)cc1)NC12CC3CC(CC(C3)C1)C2 | 5.19% (inactive) |
| O=C(Nc1ccc(N2CCN(C(=O)c3cccs3)CC2)cc1)c1cccnc1Cl | 0.88% (inactive) |
| CCOc1ccc(/C=N/Nc2nncc(-c3ccccc3)n2)cc1OC | -0.12% (inactive) |
| COc1ccc(F)c(-c2nc(CN3CCC(c4ccccc4)CC3)c(C)o2)c1 | 1.5% (inactive) |
| CN(CC(=O)N1CCN(c2ccccc2)CC1)S(=O)(=O)c1cccs1 | 1.71% (inactive) |
| CC1CCCC(C)N1/N=C/c1ccccc1OC(F)F (configuration not stated) | -0.37% (inactive) |
| COc1ccc(C2=CC(c3cccc(OC)c3)n3nnnc3N2)cc1 (configuration not stated) | 5.23% (inactive) |
| CC(=O)Nc1ccc(SCC(=O)Nc2ccccc2Oc2ccccc2)cc1 | 1.01% (inactive) |
| N#CC(=C1CCCC1)c1nc(-c2ccc(Cl)cc2)cs1 | 9.11% (active) |
| COc1cc(NC(=O)N2CCOCC2)cc(OC)c1 | 0.39% (inactive) |

| Compound | inhibition |
| --- | --- |
| Cc1cc(C)c(C#N)c(SCC(=O)NN2CC(=O)N(c3ccccc3F)CC2=O)n1 | 1.88% (inactive) |
| CCOC(=O)c1sc(/N=C/C2=C(O)CC(C)(C)CC2=O)c(C(=O)OCC)c1C | 4.52% (inactive) |
| CCCCOc1ccc(C(=O)NCc2ccco2)cc1 | 0.66% (inactive) |
| COc1cc(C(=O)Nc2cc(C(F)(F)F)ccc2N2CCOCC2)ccc1O | 0.55% (inactive) |
| O=C(c1cc2c(s1)CCC2)N1CCN(c2ccccc2)CC1 | 4.37% (inactive) |
| COc1ccc(S(=O)(=O)Nc2cccnc2)c(Cl)c1Cl | 2.49% (inactive) |
| Cc1cc(C)n(-c2ccc3nncn3n2)n1 | 1.87% (inactive) |
| CCCCCOc1ccc(CSC2=NCCN2)cc1[N+](=O)[O-] | -0.98% (inactive) |
| COc1ccccc1CNC(=O)CNC(=O)c1cn(-c2ccccc2OC)c(=O)c2ccccc12 | 1.48% (inactive) |
| COc1ccccc1-n1c(=S)[nH]c2c(sc(=S)n2-c2ccc(C)cc2C)c1=O | 9.12% (active) |
| COc1ccc(NC(=O)/C(C#N)=C\c2cc(OC)c(OCc3ccc(C(=O)O)cc3)cc2Br)cc1 | 8.75% (active) |
| CCc1c(C)sc(NC(=O)c2ccc(Br)o2)c1C(=O)OC | 9.13% (active) |
| Cc1cc(C)c2c(-n3cccc3)c(NC(=O)OCc3ccccc3)sc2n1 | 5.58% (inactive) |
| CCn1c(SCC(=O)Nc2ccc(S(=O)(=O)Nc3onc(C)c3C)cc2)nnc1-c1ccccc1 | 4.88% (inactive) |
| Clc1ccc(CSc2nnc(/C=C/c3ccccc3)o2)c(Cl)c1 | 9.57% (active) |
| Fc1cccc2ncnc(OCc3ccccc3)c12 | 3.63% (inactive) |
| CC(=O)NC1C(Oc2ccc(C)cc2)OC2COC(c3ccco3)OC2C1O (configuration not stated) | 0.78% (inactive) |
| O=C(c1cccs1)n1nc(NCc2ccccc2)nc1NCc1ccccc1 | 11.2% (active) |
| CCCCC(C(=O)OCC(=O)c1ccc(OC)cc1)N1C(=O)c2ccccc2C1=O (configuration not stated) | 12.2% (active) |
| O=C(NNC(=O)c1cc2c(s1)CCCC2)c1ccccc1 | 9.1% (active) |
| CC(=O)NC1C(Oc2ccc(C=O)cc2)OC(COC(C)=O)C(OC(C)=O)C1OC(C)=O (configuration not stated) | 1.12% (inactive) |
| CC(Sc1nnnn1C)C(=O)NC(=O)NC1CCCCC1 (configuration not stated) | 0.61% (inactive) |
| CC(C)(C)c1ccc(/C=C2\SC(=O)N=C2N)cc1 | 3.69% (inactive) |
| O=C(NC(=S)Nc1ccc(NC(=O)c2cccs2)cc1)c1ccc([N+](=O)[O-])cc1 | 2.93% (inactive) |
| COCC(C)n1c(C)cc(C(=O)COc2ccc(C)nc2[N+](=O)[O-])c1C (configuration not stated) | 1.49% (inactive) |

| Compound | inhibition |
| --- | --- |
| COc1ccc(Cl)cc1C(=O)NNC(=S)NC1CCCC1 | 0% (inactive) |
| COCCNC(=O)/C(C#N)=C/c1nc(N(C)C)n(-c2ccc(F)cc2)c1Cl | 0.24% (inactive) |
| COc1ccc(-c2nnc(SC(C)C#N)o2)cc1 (configuration not stated) | -0.45% (inactive) |
| CN(c1ccccc1)c1ccc(/C=c2\s/c(=C(/C#N)C(=O)C(C)(C)C)n(Cc3ccco3)c2=O)cc1 | 22.5% (active) |
| CCN(CC)C(=O)C(=O)Nc1cccc(Br)c1 | 1.63% (inactive) |
| COc1ccc(N2CCN(C(C)=C3C(=O)c4ccccc4C3=O)CC2)cc1 | -1.52% (inactive) |
| Cn1c(=O)c2c(ncn2CCc2ccccc2)n(C)c1=O | 0.37% (inactive) |
| C/C(N)=C(/C#N)C(=O)COC(=O)c1cc(-c2ccccc2)nc2ccc(Br)cc12 | 3.84% (inactive) |
| O=C(Nc1ccn(Cc2ccccc2F)n1)c1ccc(COc2ccc(Cl)cc2Cl)o1 | 9.18% (active) |
| O=C1c2ccccc2C(=O)N1CCC(O)C[N+](=O)[O-] (configuration not stated) | 1.77% (inactive) |
| Clc1ccc2nc(CSc3ccccc3)cn2c1 | 0.13% (inactive) |
| O=c1[nH]c(N2CCN(Cc3ccc4c(c3)OCO4)CC2)nc2c1CCCC2 | 0.84% (inactive) |
| CC(C)Cc1nn2c(=O)cc(O)nc2s1 | 1.5% (inactive) |
| O=C(N/N=C/c1ccc(OCc2ccccc2)cc1)c1ccc(O)cc1 | 1.57% (inactive) |
| CCOc1cc(C2C(C(=O)OC(C)C)=C(C)NC3=C2C(=O)CCC3)cc([N+](=O)[O-])c1O (configuration not stated) | 3.44% (inactive) |
| CC(C)OCCCNC(=O)c1ccc(C2SCC(=O)N2Cc2ccco2)cc1 (configuration not stated) | 1.08% (inactive) |
| Cc1ccccc1CSCCNC(=O)c1ccc(Cl)c(S(=O)(=O)N2CCOCC2)c1 | 7.41% (inactive) |
| COc1ccc2c(CC(=O)Nc3nnc(C4CC4)s3)coc2c1 | 3.72% (inactive) |
| COc1ccc2c(c1)CCc1c(C(=O)N3CCc4ccccc4C3)noc1-2 | 12.2% (active) |
| O=C(COC(=O)c1cc2c(s1)CCCC2)NCc1ccccc1Cl | 4.18% (inactive) |
| COc1ccc(C(=O)NNS(=O)(=O)c2ccc(C)cc2)cc1 | 1.12% (inactive) |
| COc1ccc(NC(=O)C2CCCN(S(=O)(=O)c3cccc4cccnc34)C2)cc1OC (configuration not stated) | -0.46% (inactive) |
| O=C(COc1ccccc1)Nc1ccc(N2CCN(C(=O)c3cccs3)CC2)cc1 | 6.82% (inactive) |
| CCOC(=O)c1cnc(-n2nc(C)cc2C)nc1NNc1cc(C)nc(-c2ccccc2)n1 | 9.84% (active) |
| Cc1ccc2[nH]cc(CCNC(=O)c3ccc([N+](=O)[O-])cc3)c2c1 | -1.27% (inactive) |

| Compound | inhibition |
| --- | --- |
| Cc1ccc(S(=O)(=O)N2CCOCC2)cc1C(=O)OC1CCCCC1=O (configuration not stated) | 0.38% (inactive) |
| CCOc1cc(NS(=O)(=O)c2ccc(OC)cc2)c(OCC)cc1NC(C)=O | 3.5% (inactive) |
| Cc1ccc(C(C)NC(=O)Cn2nc(C)c([N+](=O)[O-])c2C)cc1 (configuration not stated) | 0.13% (inactive) |
| Cc1noc(NS(=O)(=O)c2ccc(N/C=C/C(=O)c3ccccc3)cc2)c1C | 11.4% (active) |
| CCc1nnc(NC(=O)c2cccs2)s1 | 1.49% (inactive) |
| O=C(/C=C/c1ccccc1Cl)Nc1ccc(S(=O)(=O)Nc2ncccn2)cc1 | 5.65% (inactive) |
| O=C(O)CCC(=O)N(Cc1ccco1)c1nc(-c2ccccc2)cs1 | 3.13% (inactive) |
| C=C(C)CNC(=S)N/N=C/c1ccccc1OCC(=O)O | 0% (inactive) |
| CN(C)S(=O)(=O)c1cccc(NC(=O)COC(=O)c2cc(=O)[nH]c(=O)[nH]2)c1 | 0.97% (inactive) |
| O=C(N/N=C/c1ccc([N+](=O)[O-])cc1)C(=O)N1CCCC1 | 1.52% (inactive) |
| CCc1c(C)sc(NC(=O)/C=C/c2ccc3c(c2)OCO3)c1C(=O)OC | 2.35% (inactive) |
| Cc1ccc(S(=O)(=O)NCCc2nnc3ccc(SCc4cccnc4)nn23)cc1 | 0.39% (inactive) |
| Cc1cccc(C(=O)Nc2ccc3c(c2)C(=O)N(CC(C)C)C3=O)c1 | 3.29% (inactive) |
| COc1cc(C(=O)NNC(=O)c2ccc(S(=O)(=O)N3CCCCC3)cc2)cc(OC)c1OC | 3.63% (inactive) |
| CCC(C)(C)n1nnnc1C(c1cccs1)N1CCN(Cc2ccccc2)CC1 (configuration not stated) | 0.11% (inactive) |
| Cc1ccccc1C(=O)OC1OC(=O)C(Cl)=C1Nc1ccccc1 (configuration not stated) | 6.67% (inactive) |
| Cc1c(NS(=O)(=O)c2ccc(NC3CCCC3)c([N+](=O)[O-])c2)c(=O)n(-c2ccccc2)n1C | 4.03% (inactive) |
| O=c1oc2ccccc2cc1-c1csc(Nc2ccc(O)cc2)n1 | 11.1% (active) |
| CC(=O)Oc1c(C(=O)c2nnc(C)o2)c(=O)n(Cc2ccccc2)c2ccccc12 | 1.56% (inactive) |
| CCN(CC)S(=O)(=O)c1ccc(N(C)Cc2ccc(C(F)(F)F)cc2)nc1 | 11.1% (active) |
| Cn1c(=O)n(Cc2ccco2)c(=N)c2c3c(sc21)CCCC3 | 1.37% (inactive) |
| O=C(C1=C[C@H](c2ccc(C(F)(F)F)cc2)C[C@H](OCc2ccc(CO)cc2)O1)N1CCN(Cc2ccccc2)CC1 | 2.29% (inactive) |
